From the supplement of paper PMC4206461

System: Pseudomonas aeruginosa PA14 wild type
Assay: respiration area under curve with compound as sole nitrogen source, 24 h (OmniLog AUC (arbitrary units)); higher = more respiration / better utilisation as nitrogen source, active = 2000 or more
Conditions: plate: PM8
Method: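 Biolog Phenotype MicroArray plates PM6-PM8: each di/tripeptide is the sole nitrogen source (IF-0 medium with succinate/ferric citrate and dye mix A). Tetrazolium reduction was read in the OmniLog every 15 min for 24 h at 37°C and summarised as area under the respiration curve (arbitrary units). The paper counts values below 2000 as no respiration and above 8000 as solid respiration. Replicate datasets are averaged.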

| Structure (SMILES) | respiration area under curve |
| --- | --- |
| N[C@@H](Cc1ccc(O)cc1)C(=O)NCC(=O)NCC(=O)O | 11300 (active) |
